Laboratory results published in PubChem BioAssay AID778 (Sanford-Burnham Center for Chemical Genomics, 2007).
Among all 96,000 compounds or so, about 20,000 (21%) were called active.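 How the source made its calls: active means CYP2C19 inhibition above a set limit at 5 µM in the primary screen (cut at about 50% in these data); inactive means the rest.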 A selection follows.

biological target: Cytochrome P450 2C19 (Homo sapiens) (UniProt P33261); test: blockers of cytochrome P450 2C19 activity – biochemical, luminescence, ADME assay, primary screen (AID 778); conditions: CYP2C19 Supersomes, luciferin-H EGE luminescence, 30 min; at 5 µM; hits give high values;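 further: plate controls were negative control wells for no effect and 2.5 mM tranylcypromine positive control for full effect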
Sequence (P33261 whole entry, looked up): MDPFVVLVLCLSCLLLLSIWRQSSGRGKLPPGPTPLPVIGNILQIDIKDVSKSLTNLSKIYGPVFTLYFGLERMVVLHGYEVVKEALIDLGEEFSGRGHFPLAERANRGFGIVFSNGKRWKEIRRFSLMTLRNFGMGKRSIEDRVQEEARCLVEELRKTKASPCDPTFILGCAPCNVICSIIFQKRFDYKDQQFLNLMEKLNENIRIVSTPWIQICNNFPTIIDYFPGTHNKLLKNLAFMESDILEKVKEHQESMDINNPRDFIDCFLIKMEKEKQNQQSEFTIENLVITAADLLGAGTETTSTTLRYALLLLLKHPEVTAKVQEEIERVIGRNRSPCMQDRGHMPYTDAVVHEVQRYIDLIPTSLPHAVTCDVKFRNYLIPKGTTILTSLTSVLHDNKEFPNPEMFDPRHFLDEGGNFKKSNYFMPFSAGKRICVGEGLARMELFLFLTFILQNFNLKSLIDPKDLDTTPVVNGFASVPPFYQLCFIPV

For `CN1CCCC(OC(=O)COc2ccc(Br)cc2)C1` (configuration not stated), which inhibition is on record?
Its inhibition is 27% (inactive).

How did the inhibition turn out when `CCOc1ccc(N(CC(=O)NC2CCCCCC2)S(=O)(=O)c2c(C)[nH]c(=O)[nH]c2=O)cc1` was run?
The inhibition was 25.2% (inactive).

How did the inhibition turn out when `Cc1nc2ccccc2c(-c2ccccc2)c1C(=O)c1ccccc1` was run?
The inhibition was 12% (inactive).

With `CNC(=O)CSc1nnc(CCc2ccccc2)n1-c1ccccc1` as the compound, how does the inhibition read?
The inhibition was -8.1% (inactive).

Which inhibition does the source give for `CCOc1cc2[nH]c(=S)n(Cc3ccc(C(=O)NCCOC)cc3)c(=O)c2cc1OCC` here?
The inhibition was -10.8% (inactive).

Which inhibition does the source give for `COc1ccc(CCN=C2SCC(=O)N2C)cc1OC` here?
The inhibition was 88.2% (active).

`Cc1ccc(-c2csc(-c3c[nH]c4ccccc34)n2)cc1` was tested. Which inhibition did it give?
The inhibition was -2.4% (inactive).

With `c1ccc(-n2ncc3c2ncn2c(C4CCCCC4)nnc32)cc1` as the compound, how does the inhibition read?
The inhibition was -4.4% (inactive).

How did the inhibition turn out when `O=C(CCN1C(=O)c2ccncc2C1=O)Nc1ccc2c(c1)OCCO2` was run?
Its inhibition is 2.4% (inactive).

With `N/C(=N\OC(=O)CCc1ccccc1)c1ccc(Cl)cc1` as the compound, how does the inhibition read?
Its inhibition is -1.3% (inactive).

For `CCOC(=O)N1CCN(C(=O)CN(C2CCCCC2)S(C)(=O)=O)CC1`, which inhibition is on record?
The inhibition was -5.6% (inactive).

`Cc1cc(NC(=O)CS(=O)(=O)c2cn(C)c3ccccc23)no1` was tested. Which inhibition did it give?
The inhibition was 27.3% (inactive).

With `CCOC(=O)CSC1=C(C#N)C(c2ccco2)C(C(=O)OCc2ccccc2)=C(C)N1` (configuration not stated) as the compound, how does the inhibition read?
The inhibition was 72.5% (active).

Which inhibition does the source give for `Cc1cccc(C)c1N1CCN(S(=O)(=O)N2CCOCC2)CC1` here?
The inhibition was 22.7% (inactive).

`CN(C)/C=C(\C#N)C(=O)c1cccnc1Oc1cccc(F)c1` was tested. Which inhibition did it give?
The inhibition was 40.5% (inactive).

`CCOc1ccccc1C(=O)NCCCn1ccnc1` was tested. Which inhibition did it give?
Its inhibition is 93.4% (active).

How did the inhibition turn out when `Cc1ccc(C2(c3ccc(C)cc3)NC(=O)N(Cc3c(C)noc3C)C2=O)cc1` was run?
The inhibition was 14.6% (inactive).

For `Cc1cccn2c(=O)c(/C=C(\C#N)S(=O)(=O)c3ccc(Cl)cc3)c(N3CCC(C(N)=O)CC3)nc12`, which inhibition is on record?
Its inhibition is 86.2% (active).

Which inhibition does the source give for `COc1ccc(CNC2CCCCC2)cc1` here?
Its inhibition is 69.4% (active).

With `Nc1c(-c2ccc(F)cc2)cnc2ncnn12` as the compound, how does the inhibition read?
Its inhibition is -14% (inactive).

With `CCCCn1c(SCc2ncc(-c3ccccc3)o2)nc2cc(S(N)(=O)=O)ccc21` as the compound, how does the inhibition read?
Its inhibition is 25% (inactive).

Which inhibition does the source give for `COc1cc(C(=S)N2CCOCC2)cc(OC)c1OC(=O)c1cc([N+](=O)[O-])cc([N+](=O)[O-])c1` here?
The inhibition was -1.3% (inactive).

`COc1ccc(N2CCN(C(=O)CNC(=O)c3ccc(C(C)(C)C)cc3)CC2)cc1` was tested. Which inhibition did it give?
Its inhibition is 3.3% (inactive).

For `O=C(NC1CCCCC1)C1CC(=O)N(CCc2ccccc2)C1` (configuration not stated), which inhibition is on record?
The inhibition was -5.3% (inactive).

For `CCC(=O)Nc1nc2ccccc2n1Cc1ccccc1C`, which inhibition is on record?
Its inhibition is 49.7% (inactive).

For `COC(=O)c1ccc2c(=O)n(CC3CCCO3)c(=S)[nH]c2c1` (configuration not stated), which inhibition is on record?
Its inhibition is -6.3% (inactive).

For `Cc1ccc(-n2nc(-c3ccco3)cc2C(=O)NCc2cccnc2)cc1`, which inhibition is on record?
The inhibition was 16.2% (inactive).

With `Cc1occc1C(=O)Nc1cccc(Cn2cccn2)c1` as the compound, how does the inhibition read?
Its inhibition is 57% (active).

With `CC(C)Oc1ccc(C(=O)Nc2cc(=O)n(C)c(=O)n2C)cc1` as the compound, how does the inhibition read?
Its inhibition is 12.2% (inactive).

With `Cc1[nH]c(=O)c(C(=O)/C=C/c2ccccc2)c2c1CCCC2` as the compound, how does the inhibition read?
Its inhibition is 80.5% (active).

With `Cc1ccc(C(CC(=O)O)Nc2nc(N3CCCCC3)nc(N3CCCCC3)n2)cc1` (configuration not stated) as the compound, how does the inhibition read?
Its inhibition is 11.1% (inactive).

Which inhibition does the source give for `C=CCn1c(COc2ccccc2)nnc1SCC(=O)NCC(=O)OCC` here?
The inhibition was -8.4% (inactive).

For `Cc1cc(C)c2nc(NC(=O)c3ccc4c(c3)OCO4)sc2c1`, which inhibition is on record?
The inhibition was -1.4% (inactive).

With `N/C(=N\OC(=O)c1cc(-c2ccccc2)nc2ccccc12)c1ccncc1` as the compound, how does the inhibition read?
The inhibition was 29.8% (inactive).

Which inhibition does the source give for `COC(=O)c1c(NC(=O)c2cccs2)sc2c1CCCC2` here?
Its inhibition is 29.6% (inactive).

`COc1cc(C2C(C(=O)Nc3ccccc3OC)=C(C)Nc3ncnn32)ccc1O` (configuration not stated) was tested. Which inhibition did it give?
Its inhibition is -5% (inactive).

`COc1ccccc1N1CCN(C(=O)c2ccc(S(=O)(=O)N3CCCCC3)cc2)CC1` was tested. Which inhibition did it give?
The inhibition was 28.3% (inactive).

For `Cc1ccc(Cc2nc(-c3cccc(C)c3)no2)cc1`, which inhibition is on record?
The inhibition was 2.2% (inactive).

With `Cc1ccc(C(=O)NCCNS(=O)(=O)c2ccccc2)cc1` as the compound, how does the inhibition read?
Its inhibition is 81.4% (active).

For `CCCCNC(=O)c1ccccc1NC(=O)c1ccccc1N(C)S(C)(=O)=O`, which inhibition is on record?
The inhibition was 14.4% (inactive).

With `COC(=O)c1sc(=S)n(-c2ccccc2)c1N` as the compound, how does the inhibition read?
Its inhibition is 17.4% (inactive).

How did the inhibition turn out when `CC(c1ccco1)N(C(=O)Nc1ccccc1)C1CCCCC1` (configuration not stated) was run?
The inhibition was 76.2% (active).

`CCS(=O)(=O)N1CCC(C(=O)N2CCN(c3ccccc3)CC2)CC1` was tested. Which inhibition did it give?
Its inhibition is -1% (inactive).

`COc1ccccc1-c1c(C)nn2c(C)c(C(C)=O)cnc12` was tested. Which inhibition did it give?
The inhibition was 55% (active).

`O=C(CSc1nnc(-c2ccoc2)o1)N1CCOCC1` was tested. Which inhibition did it give?
The inhibition was -14.6% (inactive).

With `CC(C)CC[n+]1ccn(C2=C([O-])c3ccccc3C(=O)/C2=N\S(=O)(=O)c2ccccc2)c1` as the compound, how does the inhibition read?
Its inhibition is 7.8% (inactive).

How did the inhibition turn out when `CCCC(C(=O)n1nc(C)cc1C)C(NS(=O)(=O)c1ccc(C)cc1)c1ccccc1` (configuration not stated) was run?
The inhibition was 43.5% (inactive).

For `c1n[nH]c(NCc2ccc3c(c2)OCO3)n1`, which inhibition is on record?
The inhibition was -7.6% (inactive).

`O=C(Nc1nnc(SCc2c(Cl)cccc2Cl)s1)C1CCCO1` (configuration not stated) was tested. Which inhibition did it give?
Its inhibition is 9.6% (inactive).

For `CC(=O)N1CCN(CCN=CC2=C(O)CC(C)(C)CC2=O)CC1`, which inhibition is on record?
Its inhibition is -18.4% (inactive).

How did the inhibition turn out when `O=C(Nc1cccc2ncccc12)C(Cl)(Cl)Cl` was run?
The inhibition was 6.6% (inactive).

`O=C(Nc1nnc(CCOCCOCCc2nnc(NC(=O)c3ccco3)s2)s1)c1ccco1` was tested. Which inhibition did it give?
Its inhibition is 0.8% (inactive).

How did the inhibition turn out when `Cc1cccc(NC(=S)Nc2ccc(Br)cc2)c1` was run?
The inhibition was 66.8% (active).

`Cc1cccc(Nc2ccccc2C(=O)NCc2ccco2)c1C` was tested. Which inhibition did it give?
The inhibition was 22.7% (inactive).

Which inhibition does the source give for `CCOc1ccc(C(C)C)cc1S(=O)(=O)n1nc(C)cc1C` here?
Its inhibition is 73.6% (active).

With `Cc1ccc(C(c2nnnn2C(C)(C)C)N2CCc3ccccc3C2)cc1` (configuration not stated) as the compound, how does the inhibition read?
Its inhibition is 14.4% (inactive).

Which inhibition does the source give for `Cc1cc(N2CCN(S(=O)(=O)c3ccc(C)c(C)c3)CC2)c2ccccc2n1` here?
The inhibition was 95.8% (active).

With `O=C(Cn1nc(C(F)(F)F)c2c1CCC2)NCc1ccc(F)cc1` as the compound, how does the inhibition read?
The inhibition was 45.9% (inactive).

`CC(=O)Oc1ccc(C(=O)Nc2nccs2)cc1` was tested. Which inhibition did it give?
Its inhibition is 16.7% (inactive).

For `O=C(c1cccs1)N1CCC(c2nc3ccccc3s2)CC1`, which inhibition is on record?
Its inhibition is 35.6% (inactive).

With `CCCc1cc(=O)[nH]c(SCC(=O)c2cc(C)n(CCC)c2C)n1` as the compound, how does the inhibition read?
Its inhibition is 29.3% (inactive).

For `CN(c1ccc(C(=O)NCc2ccccn2)cc1)S(C)(=O)=O`, which inhibition is on record?
The inhibition was 14.5% (inactive).
